From publication PMC3820963, “The RNA Binding Protein RBM38 (RNPC1) Regulates Splicing during Late Erythroid Differentiation”

target: T1, Rbm38-FF (Mus musculus, UniProt Q62176 1-237); experiment: SELEX-Seq; 16 mM HEPES pH 7.9, 150 mM KCl, 2 mM MgCl2, 60 uM EDTA, 1 mM DTT, 6% glycerol, 0.01 ug/uL heparin, 0.15 mM PMSF, 0.2 U/uL SUPERase-In, room temperature, 30 min; high values mean tight binding; conditions: protein: recombinant; tags: C-terminal 2xFLAG with TEV remnant (SBP removed by TEV cleavage); ssRNA
T1 sequence: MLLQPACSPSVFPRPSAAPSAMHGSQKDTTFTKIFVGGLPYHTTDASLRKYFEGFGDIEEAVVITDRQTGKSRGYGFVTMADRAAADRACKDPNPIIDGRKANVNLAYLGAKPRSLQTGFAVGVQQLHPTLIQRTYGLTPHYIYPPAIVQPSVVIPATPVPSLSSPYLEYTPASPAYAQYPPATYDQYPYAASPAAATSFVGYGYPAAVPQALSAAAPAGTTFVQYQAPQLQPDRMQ

| Sequence | binding signal |
| --- | --- |
| UGUGUGC | 0.00732 fraction of reads |
| GUGUGUA | 0.00612 fraction of reads |
| UGUGUUU | 0.00792 fraction of reads |
| AGUGUGU | 0.0103 fraction of reads |
| GGUGUGG | 0.00694 fraction of reads |
| UGUUGUG | 0.00859 fraction of reads |
| GCGUGUG | 0.00853 fraction of reads |
| GUUGUGU | 0.00961 fraction of reads |
| CGUGUGU | 0.01 fraction of reads |
| GUGCGUG | 0.0063 fraction of reads |
| GUGUUGU | 0.00863 fraction of reads |
| GUGUGGG | 0.00755 fraction of reads |
| GGUGUGU | 0.0109 fraction of reads |
| GUUUGUG | 0.00579 fraction of reads |
| UGGUGUG | 0.00917 fraction of reads |
| GUGUUUG | 0.00702 fraction of reads |
| UGCGUGU | 0.00637 fraction of reads |
| GGGUGUG | 0.0067 fraction of reads |

| Sequence | binding signal |
| --- | --- |
| UGUGGUG | 0.00628 fraction of reads |
| GAGUGUG | 0.00663 fraction of reads |
| UGUGUGG | 0.00894 fraction of reads |
| UUGUGUU | 0.00601 fraction of reads |
| UGUGUGU | 0.0159 fraction of reads |
| UUGUGUG | 0.00989 fraction of reads |
| GUGUGUG | 0.016 fraction of reads |
| UUUGUGU | 0.00629 fraction of reads |
| AUGUGUG | 0.00771 fraction of reads |
| GUGUGGU | 0.00929 fraction of reads |
| GUGUGUC | 0.00739 fraction of reads |
| CAGUGUG | 0.00615 fraction of reads |
| GUGUGCG | 0.00564 fraction of reads |
| UGUGUUG | 0.00826 fraction of reads |
| GUGGUGU | 0.00782 fraction of reads |
| GUGUGUU | 0.0136 fraction of reads |
| CGGUGUG | 0.00653 fraction of reads |
| GGCGUGU | 0.00692 fraction of reads |
